Screening data from PubChem BioAssay.
KinaseGlo FLuc – counter-screen: inhibitors of Kinase-Glo firefly luciferase. Q27757. Kinase-Glo luciferase, ATP luminescence, 8 min. Potency, µM (series often up to 38.3 µM), for the others: top-dose activity change, negative = inhibition, hits mostly inhibitors. 200,000 compounds, 0.28% hits. AID 1379; further: on the % scale 0 is the no-effect control and ±100 the full control effect; nearly all actives have a fitted effect of over 60% in size
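Light output from Kinase-Glo luciferase with luciferin and 10 uM ATP in 50 mM imidazole pH 7.2, KCl, MgCl2, Tween 20, BSA; compound pin-delivered, 8-min ambient incubation, then luminescence read.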
HTT ATP protect – Huntington cell model cytoprotection by ATP luminescence. PC12 HTT-Q103 induced, cytoprotection, ATP luminescence, 40 h. Potency, µM (top dose mostly 56.4 µM), for inactives: cytoprotection (ATP increase), most hits filed as activators. 230,000 compounds, 0.14% hits. AID 1471; further: % of control where 0% means no effect; nearly all actives have a fitted effect of over 45% in size
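ATP quantification (ATPlite) reports survival of PC12 cells in which tebufenozide, 100 nM final, switches on Htt exon 1 with 103 glutamines linked to GFP; compounds are titrated.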
LMNA splice mod – LMNA splicing modulation. HeLa LMNA splicing GFP/RFP minigene ratio, 48 h. Potency, µM (titrated, usually from 46.1 µM), for the others: at the top dose ratio change, negative = inhibition, actives largely listed as inhibitors. 200,000 compounds, 0.01% hits; active means well fitted inhibition curve with a large enough effect in the signal ratio, with a control signal flat, not every such curve was filed as active; inconclusive means small, poorly fitted or top-dose-only effect, or effect the other way, or a change in a side signal; the % refers to the signal ratio; further: on the % scale 0 is the no-effect control and ±100 the full control effect
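S3 HeLa cells stably expressing lamin A-EGFP splicing minigene plus DsRed2, 600 cells/well, 48 h compound exposure at 37C. Laser-scanning cytometry; analysed as GFP (500-530 nm)/RFP (575-640 nm) total intensity ratio; 0.5% DMSO vehicle.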
ALDH1A1 inh – blocks purified human ALDH1A1 activity; Purified ALDH1A1, NADH fluorescence, propionaldehyde substrate; P00352; 220,000 compounds, 7.3% hits; Potency, µM (top dose mostly 75.3 µM), without a hit: top-dose activity, negative = inhibition, usual class: inhibitors; active means well fitted inhibition curve with a large enough effect, not every such curve was filed as active; inconclusive means small, poorly fitted or top-dose-only effect, or another doubt; inactive means no such curve, though single readings can be large or run the other way;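 further: plate controls were no enzyme wells and a reference inhibitor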
Target sequence (P00352 whole entry, looked up): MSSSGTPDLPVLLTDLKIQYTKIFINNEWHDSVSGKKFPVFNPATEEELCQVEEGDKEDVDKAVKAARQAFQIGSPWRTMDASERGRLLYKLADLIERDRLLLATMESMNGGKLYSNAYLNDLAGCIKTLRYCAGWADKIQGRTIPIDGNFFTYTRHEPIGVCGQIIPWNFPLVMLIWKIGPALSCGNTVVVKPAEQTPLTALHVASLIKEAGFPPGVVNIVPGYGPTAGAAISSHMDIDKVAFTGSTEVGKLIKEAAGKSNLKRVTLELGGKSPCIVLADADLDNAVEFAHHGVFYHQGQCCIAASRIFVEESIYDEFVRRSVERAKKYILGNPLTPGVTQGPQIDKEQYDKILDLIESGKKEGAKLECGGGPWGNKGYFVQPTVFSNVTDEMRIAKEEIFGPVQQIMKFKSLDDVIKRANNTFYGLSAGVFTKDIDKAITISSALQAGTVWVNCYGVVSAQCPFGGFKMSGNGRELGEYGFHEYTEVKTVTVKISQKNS
HPGD inh – inhibitors of human 15-hydroxyprostaglandin dehydrogenase (HPGD); P15428; purified HPGD, NADH fluorescence kinetic, PGE2 substrate; Potency, µM, for the others: at the highest dose activity change, negative = inhibition, most hits filed as inhibitors; 150,000 compounds, 4.3% hits; active means well fitted inhibition curve with a large enough effect, not every such curve was filed as active; inconclusive means small, poorly fitted or top-dose-only effect, or another doubt; inactive means no such curve, though single readings can be large or run the other way; further: on the % scale 0 is the no-effect control and ±100 the full control effect
Target sequence (P15428 whole entry, looked up): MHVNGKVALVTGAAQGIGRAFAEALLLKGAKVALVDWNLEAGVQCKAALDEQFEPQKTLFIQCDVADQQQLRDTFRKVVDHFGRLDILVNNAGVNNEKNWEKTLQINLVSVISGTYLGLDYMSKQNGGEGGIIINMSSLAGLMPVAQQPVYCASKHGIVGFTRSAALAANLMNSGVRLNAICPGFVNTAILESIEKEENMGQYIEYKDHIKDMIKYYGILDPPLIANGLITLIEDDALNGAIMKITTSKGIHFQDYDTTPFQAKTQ
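20 nM HPGD preincubated 15 min at room temperature with compound in 50 mM Tris-HCl pH 8, 0.01% Tween 20. Started with 1 mM NAD+ and 30 uM prostaglandin E2; NADH fluorescence (360/450 nm) read 5 times over 30-s intervals, last minus first.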
HTT aggregate – inhibitors of mutant huntingtin aggregate formation in PC12 cells | PC12 HttQ103-GFP aggregates, Acumen cytometry, 40 h | Potency, µM (doses to about 46.1 µM), without a hit: at the top dose activity change, negative = inhibition, hits mostly inhibitors | 220,000 compounds, 1.1% hits; further: on the % scale 0 is the no-effect control and ±100 the full control effect; nearly all actives have a fitted effect of over 60% in size
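Aggregates are detected as GFP objects 1–25 µm with signal 6 STDEV over background in lysates of induced PC12 cells. These carry Huntingtin exon 1 with 103 glutamines fused to GFP under an ecdysone promoter; compounds titrated.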
* marks the source's active call; other numbers are inactive results; u = inconclusive; x = no result given; ! = not active in a repeat; [ ] = another dose, or the depositor's remark. Rows were chosen to be rich in hits. Some 9% of all compounds tested hit in one or more screens of this group. Unless noted, the call rests on the fitted dose curve; in most records, active means well fitted curve in the direction sought with a large enough effect; inconclusive means small, poorly fitted or top-dose-only effect, or another doubt; inactive means no such curve, though single readings can be large; an effect the other way counts as inactive or inconclusive. Potency means the concentration at half of the fitted maximal effect.

SMILES	KinaseGlo FLuc	HTT ATP protect	LMNA splice mod	ALDH1A1 inh	HPGD inh	HTT aggregate
O=C1Cc2c([nH]c3ccc(Br)cc23)-c2ccccc2N1	-3.2%	15.8µM*!	u	10.3%	-25.6%	x
CCOc1ncccc1C(=O)OCC(=O)Nc1ncc(C(F)(F)F)cc1Cl	-2.8%	16.1%[10 µM]	14.7%	-9.1%	-11.9%	24.2%
Cn1cccc1Cc1nnc(SCC(=O)NCc2ccccc2Cl)n1-c1ccc(F)cc1	-0.2%	3.5%	-5.5%	-12.6%	-4.5%	-2.8%
CC(=O)Nc1cccc(Oc2ncnc3scc(-c4ccc(C)cc4)c23)c1	1.3%	-10.2%[10 µM]	u	u	28.2µM*	21.4%
CC1CCN(S(=O)(=O)c2cnc(Cl)c(Br)c2)CC1	2.4%	x	13.0%	0.126µM*	-15.4%	u
COc1ccc2c(c1)C(c1ccccc1C)CC(=O)O2 (configuration not stated)	-10.7%[39.9 µM]	-10.6%[96.6 µM]	x	31.6µM*	u	x
S=c1[nH]nc(-c2ccc(Br)cc2)n1Cc1ccco1	2.8%	-2.2%[10 µM]	-1.1%	u	25.1µM*	13.1%
C[C@@H](C(=O)Nc1ccc2ccccc2c1)[C@H]1C[C@]1(C)[C@H](NC(=O)OCc1ccccc1)c1ccccc1	5.0%	-2.8%	u	12.6µM*	-23.5%	-25.8%
CN1CCN(C2=C(NS(=O)(=O)c3cccs3)C(=O)c3ccccc3C2=O)CC1	x	13.0%[10 µM]	x	x	x	24.3%[9.22 µM]
CCOc1ccc(-n2c(=O)c3sccc3n(CC(=O)Nc3cccc(OC)c3)c2=O)cc1	-0.6%	40.5%[10 µM]	u	13.1%	x	21.0%
Nc1nnc(Cc2ccc(F)cc2)s1	x	-7.2%[10 µM]	x	x	x	-24.8%[9.22 µM]
CCN1CCN(c2ccc(NC(=O)c3ccc([N+](=O)[O-])o3)cc2Cl)CC1	0.3%	-101.4%	u	20µM*	x	12.6µM*
O=C(CSc1nnc(Cn2nnc(-c3ccccc3)n2)n1-c1ccccc1)Nc1ccccc1	-3.6%	2.3%	15.9%	4.47µM*	-7.4%	16.7%
N#CCCn1cc(/C=C2\NC(=S)N(c3ccccc3)C2=O)c(-c2ccc(-c3ccccc3)cc2)n1	-2.3%	11.3%[10 µM]	15.0%[46 µM]	0.8%	x	u
Cc1ccc(NC(=O)Cn2cnc3c(oc4nc5c(cc43)COC(C)(C)C5)c2=O)cc1	-2.2%	-10.7%[10 µM]	-4.8%	-4.4%	-4.1%	-3.2%
Cc1cc2cc(CN(CCCN3CCOCC3)C(=O)NC3CCCCC3)c(=O)[nH]c2cc1C	0.0%	1.9%[1.9 µM]	20.2%	u	u	15.9%
CC(=O)Nc1cccc2c1C(=O)NC2=O	-2.1%	-21.9%	8.2%	u	u	11.9%
COC(=O)c1ccc(CNCC(=O)Nc2ccc(C(=O)OC)cc2)cc1	0.0%	x	u	-5.3%	28.2µM*	6.6%
COc1ccc(C(=O)O/N=C(\C)c2nccs2)cc1	12.6µM*	-9.4%	x	u	x	1.1%
O=C(CN1CCOCC1)NCc1ccccc1	1.7%	-13.4%	-4.9%	-6.2%	-11.1%	0.316µM*
Cc1[nH]n(-c2ccccc2)c(=O)c1N=O	-12.2%	x	4.7%[46 µM]	-7.1%	x	0.631µM*
COc1ccc(-c2c[n+](CC(=O)OC3CC(C)CCC3C(C)C)c3n2CCC3)cc1 (configuration not stated)	1.3%	-30.5%[10 µM]	u	0.3%	x	10µM*
O=C1NCCN(C(=O)CCc2nnc(-c3ccsc3)o2)C1c1ccc(F)cc1 (configuration not stated)	x	8.1%[10 µM]	x	0.9%	x	-19.9%[9.22 µM]
O=C(Nc1cccnc1)C(Cc1ccccc1)n1cccc1 (configuration not stated)	0.9%	7.6%	-2.2%	8.0%	-9.7%	-0.1%
O=C(c1sc2ccccc2c1Cl)N1CCN(c2ncccn2)CC1	4.8%	x	u	12.6µM*	-10.9%	-21.8%
SMILES	KinaseGlo FLuc	HTT ATP protect	LMNA splice mod	ALDH1A1 inh	HPGD inh	HTT aggregate
COc1cc(/C=N/OCC(=O)NC23CC4CC(CC(C4)C2)C3)ccc1OCc1ccccc1	x	-10.7%[10 µM]	u	22.4µM*	x	u
COc1ccc(-c2[nH]ncc2CN2CCSCC2)c(OC)c1	-3.7%	11.4%[10 µM]	-8.6%[46 µM]	5.2%	x	14.9%[9.22 µM]
O=C1/C(=C/c2ccccc2)CCCc2ccccc21	-5.1%	0.9%[10 µM]	-6.8%	-9.3%	-0.9%	5.4%
COc1cc(C2NC(=O)NC(C)=C2C(=O)Nc2cccc(C)c2C)cc(OC)c1OC (configuration not stated)	1.0%	-3.0%[10 µM]	-6.7%	6.4%	-7.3%	-10.3%
O=C(O)c1ccc2c(=O)n(-c3ccccc3F)c(=S)[nH]c2c1	0.5%	-34.5%	x	-5.1%	x	0.8%
CCn1c(C(=O)N2CCc3ccccc3C2)cc2sccc21	1.8%	-6.1%	-4.9%	-1.7%	3.16µM*	-17.3%
O=c1cc(O)c2c(=O)n(C3CCCCC3)c3ccccc3c2o1	9.9%	-27.8%	6.0%	-9.1%	-10.2%	5.3%
O=C(Nc1ccc2c(c1)OCCO2)c1cccnc1Oc1ccccc1	x	0.4%[10 µM]	x	x	x	-30.2%[9.22 µM]
Cc1ccc(N2CC(C(=O)Nc3ccc(S(=O)(=O)Nc4nccs4)cc3)CC2=O)cc1 (configuration not stated)	x	-24.7%	x	20µM*	x	-0.5%
COC(=O)c1ccc(C2/C(=C(/O)c3ccc(OC)cc3)C(=O)C(=O)N2c2cc(C)on2)cc1 (configuration not stated)	2.1%	-30.0%	-0.1%	12.6µM*	u	30.3%
O=C(ON=C1CCN(c2ccc([N+](=O)[O-])cc2)CC1)c1ccccc1	-1.9%	8.4%	0.2%	u	-5.9%	12.5%
O=S(=O)(NC1CC1)c1ccc(S(=O)(=O)N2CCCc3ccccc32)cc1	-3.8%	23.5%[10 µM]	u	u	-4.2%	11.2µM*
O=C(CSc1cccc[n+]1[O-])NC1CCCCCCC1	-1.9%	-29.4%	7.3%[9.22 µM]	2.0%	x	12.7%
Cc1ccc(NC(=O)c2ccc(N3CCOCC3)c([N+](=O)[O-])c2)cc1S(=O)(=O)N1CCOCC1	1.9%	27.2%[1.9 µM]	u	u	-4.5%	u
COc1cc(/C=C/C(=O)N2CCCC2)cc(OC)c1OC	-0.5%	-3.7%[0.074 µM]	-16.8%	u	u	15.5%
CCCC1CC(=O)OC1(C)C(=O)CSc1n[nH]c(-c2ccccc2)n1 (configuration not stated)	0.0%	9.9%	-1.6%	12.6µM*	-19.4%	5.1%
Cc1cc(C(C)(C)C)nc2[nH]n(-c3ccccc3)c(=O)c12	-1.1%	-13.6%	-6.7%	-2.1%	15.8µM*	-27.6%
COc1cc(/C=C2\SC(=O)N(c3ccccc3Cl)C2=O)cc([N+](=O)[O-])c1O	-2.6%	4.4%[10 µM]	x	0.159µM*	x	-9.2%[9.22 µM]
CCSc1ccccc1C(=O)NCc1ccc2c(c1)OCO2	-5.8%	-4.8%	10.0%	u	1.41µM*	-5.2%
C=CCn1c(-c2csc(-c3ccc(Cl)cc3)n2)n[nH]c1=S	-4.1%	-14.6%	1.3%	u	-23.6%	3.0%
CCC(=O)N1CCN(c2ccc(NC(=O)c3ccc([N+](=O)[O-])o3)cc2Cl)CC1	-1.0%	0.631µM*	x	14.1µM*	x	20µM*
